Outcome and AC50 data for eleven compounds are collected here from PubChem BioAssay (EPA / NIEHS).

Results filed as inconclusive are left out. The source made the active and inactive calls. The calls were made as follows, unless noted: active = hit-call score of the fitted dose curve at least 0.9, where 1 is the maximum; inactive = score below 0.9.

The target in test [1] is human RAR-related Orphan Receptor gamma (RORg), RORC (gene 6097) (UniProt P51449). Put plainly: ATG_RORg_TRANS: Attagene TRANS-FACTORIAL HepG2 Assay for human RAR-related Orphan Receptor gamma (RORg) (AID 2283011; active = hit-call score of the fitted dose curve at least 0.9, where 1 is the maximum). In a few lines: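 Transient MRTU transfection of HepG2 (TRANS format, exogenous NR-Gal4 chimera). 24 h dosing. Total RNA → oligo(dT) RT → PCR → 6-FAM labelling → HpaI cut → CE. Gain vs DMSO.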

The target in test [2] is Retinoic acid receptor RXR-alpha (Homo sapiens) (UniProt P19793). The test can be described thus: ATG_RXRa_TRANS: Attagene TRANS-FACTORIAL HepG2 Assay for human Retinoid X Receptor alpha (RXRa) (AID 2283012; active = hit-call score of the fitted dose curve at least 0.9, where 1 is the maximum). In a few lines:
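Transient transfection of human HepG2 with multiple GAL4-UAS reporter constructs; 24 h compound exposure; total RNA isolated, reverse-transcribed, PCR-amplified, 6-FAM labelled, HpaI-cut, resolved by capillary electrophoresis. Positive-direction fit versus DMSO.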

Test [3] concerns the target human Retinoid X Receptor beta (RXRb), RXRB (gene 6257) (UniProt P28702). The test can be described thus: ATG_RXRb_TRANS: Attagene TRANS-FACTORIAL HepG2 Assay for human Retinoid X Receptor beta (RXRb) (AID 2283013; active = hit-call score of the fitted dose curve at least 0.9, where 1 is the maximum). In a few lines: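 Transfect HepG2 with GAL4-UAS multi-reporter constructs (chimeric NR-Gal4, TRANS format); dose compound 24 h; isolate RNA, RT-PCR, FAM primer extension, HpaI digest; quantify by capillary electrophoresis; positive direction vs DMSO.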

In test [4] the target is human Thyroid Receptor alpha (THRa1), THRA (gene 7067) (UniProt P10827). Put plainly: ATG_THRa1_TRANS: Attagene TRANS-FACTORIAL HepG2 Assay for human Thyroid Receptor alpha (THRa1) (AID 2283014; active = hit-call score of the fitted dose curve at least 0.9, where 1 is the maximum). The method, boiled down: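 Transient HepG2 transfection, NR-Gal4 chimera driving GAL4-UAS reporters; 24 h compound exposure; total RNA, oligo(dT) RT, PCR, fluorescent primer extension, capillary electrophoresis. Upward direction vs DMSO control.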

Read-out in test [5]: E-selectin (Homo sapiens) (UniProt P16581)
Put plainly: BSK_3C_Eselectin: BioMAP Diversity Plus: 3C Assay for Eselectin Biomarker Activity (AID 2283015).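 As to Outcome: cell surface E-selectin protein quantified by ELISA 24 h after dosing.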 To be noted: primary human endothelial cells (HUVEC); actives raise or lower the signal. The method, boiled down:
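HUVEC, 3C stimulation; compound exposure 24 h; E-selectin by ELISA; gain- or loss-of-signal fitted bidirectionally vs DMSO baseline.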

Read-out in test [6]: Interleukin-1 alpha (IL1a), IL1A (gene 3552)
The test can be described thus: BSK_BE3C_IL1a: BioMAP Diversity Plus: BE3C Assay for Interleukin-1 alpha (IL1a) Biomarker Activity (AID 2283016). To be noted: primary human bronchial epithelial cells; actives raise or lower the signal. In a few lines: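 BE3C primary human bronchial epithelium; cpd 24 h; IL-1a by ELISA; bidirectional fit vs DMSO; parallel SRB (0.1% SRB, 10% TCA fix, 560 nm) for cytotoxicity.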

Read-out in test [7]: Monocyte Chemoattractant Protein-1 (MCP1), CCL2 (gene 6347)
The test can be described thus: BSK_3C_MCP1: BioMAP Diversity Plus: 3C Assay for Monocyte Chemoattractant Protein-1 (MCP1) Biomarker Activity (AID 2283017). Conditions: primary human endothelial cells (HUVEC); actives raise or lower the signal. The method, boiled down: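 HUVEC, 3C system; 24 h chemical exposure; MCP-1 by ELISA; bidirectional curve fit vs DMSO baseline.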

Read-out in test [8]: Monocyte Chemoattractant Protein-1 (MCP1), CCL2 (gene 6347)
Put plainly: BSK_4H_MCP1: BioMAP Diversity Plus: 4H Assay for Monocyte Chemoattractant Protein-1 (MCP1) Biomarker Activity (AID 2283018). Conditions: primary human endothelial cells (HUVEC); actives raise or lower the signal. In a few lines:
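ELISA read-out of MCP-1 from human vascular endothelial primary cells taken at 24 hours after compound exposure. Activity was fitted in both directions relative to DMSO, which served as negative control.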

Read-out in test [9]: Human Leukocyte Antigen - DR isotype (HLADR), HLA-DRA (gene 3122)
Put plainly: BSK_3C_HLADR: BioMAP Diversity Plus: 3C Assay for Human Leukocyte Antigen - DR isotype (HLADR) Biomarker Activity (AID 2283019).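 As to Outcome: ELISA of cell-surface HLA-DR on HUVEC 24 h after dosing.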 To be noted: primary human endothelial cells (HUVEC); actives raise or lower the signal. The method, boiled down: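 HUVEC, 3C stimulation, 24 h post-dose; HLA-DR by ELISA; bidirectional curve fit vs DMSO baseline; gain or loss of signal scored.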

Read-out in test [10]: Interleukin-8 (IL8), CXCL8 (gene 3576)
Put plainly: BSK_3C_IL8: BioMAP Diversity Plus: 3C Assay for Interleukin-8 (IL8) Biomarker Activity (AID 2283020). Conditions: primary human endothelial cells (HUVEC); actives raise or lower the signal. The method, boiled down: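 ELISA read-out of IL-8 from human umbilical vein endothelium, measured 24 h after chemical dosing. Activity is expressed relative to DMSO negative control, with both increases and decreases fitted.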

Read-out in test [11]: Monokine induced gamma interferon (MIG), CXCL9 (gene 4283)
The test can be described thus: BSK_3C_MIG: BioMAP Diversity Plus: 3C Assay for Monokine induced gamma interferon (MIG) Biomarker Activity (AID 2283021). Conditions: primary human endothelial cells (HUVEC); actives raise or lower the signal. In a few lines:
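Read-out is ELISA detection of MIG on human umbilical vein endothelial cells, taken 24 h after dosing. Gain or loss of signal was scored relative to DMSO controls using bidirectional curve fitting.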

The nature of test [12]: BSK_3C_SRB: Viability Assessment in the BioMAP Diversity Plus: 3C Assay (AID 2283023).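 Also: fitted both ways against DMSO so a hit may be signal rise or drop.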 To be noted: primary human endothelial cells (HUVEC). The method, boiled down: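 HUVEC, 24 h post-dose; 10% TCA fix, 0.1% SRB stain, A560 nm. Bidirectional curve fit vs DMSO negative control.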
Read-out in test [13]: Matrix Metallopeptidase 1 (MMP1), MMP1 (gene 4312)
Put plainly: BSK_BE3C_MMP1: BioMAP Diversity Plus: BE3C Assay for Matrix Metallopeptidase 1 (MMP1) Biomarker Activity (AID 2283024). To be noted: primary human bronchial epithelial cells; actives raise or lower the signal. The method, boiled down:
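Human bronchial epithelial cells (BE3C system) exposed to compound for 24 h; MMP1 then quantified by ELISA. Activity was fitted in both directions relative to DMSO.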

A short description of test [14]: BSK_3C_Vis: BioMAP Diversity Plus: 3C Assay for Morphology Visualization (AID 2283025).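 Also: fitted both ways so gain or loss versus DMSO counts.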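 As to AC50: light microscopy image of cell morphology used as background control.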 Conditions: primary human endothelial cells (HUVEC). In a few lines:
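Chemicals were added to primary human umbilical vein endothelium, cells were incubated 24 h, and morphology was then visualized by light microscopy. Gain or loss of signal was fitted bidirectionally relative to DMSO.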

Read-out in test [15]: Pselectin, SELP (gene 6403)
Put plainly: BSK_4H_Pselectin: BioMAP Diversity Plus: 4H Assay for Pselectin Biomarker Activity (AID 2283026). To be noted: primary human endothelial cells (HUVEC); actives raise or lower the signal. In a few lines: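 ELISA read-out of P-selectin on human umbilical vein endothelium after 24 h of dosing. Values derive from bidirectional fitting relative to DMSO. Parallel SRB protein staining flagged overt cytotoxicity.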

Test [16] in a line: BSK_BE3C_SRB: Viability Assessment in the BioMAP Diversity Plus: BE3C Assay (AID 2283028). To be noted: primary human bronchial epithelial cells. The method, boiled down:
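Primary human bronchial epithelium; chemical dosing, 24 h; 10% TCA fix, 0.1% SRB stain, A560; bidirectional fit vs DMSO baseline.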

Read-out in test [17]: Thrombomodulin, THBD (gene 7056)
The test can be described thus: BSK_3C_Thrombomodulin: BioMAP Diversity Plus: 3C Assay for Thrombomodulin Biomarker Activity (AID 2283029). Conditions: primary human endothelial cells (HUVEC); actives raise or lower the signal. In a few lines:
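Read-out is ELISA of thrombomodulin on human umbilical vein endothelium 24 h after chemical dosing. Gain or loss of signal is scored relative to DMSO. Overt cytotoxicity is checked in parallel cultures by sulforhodamine B staining.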

Read-out in test [18]: Urokinase-type plasminogen activator receptor (uPAR), PLAUR (gene 5329)
The test can be described thus: BSK_4H_uPAR: BioMAP Diversity Plus: 4H Assay for Urokinase-type plasminogen activator receptor (uPAR) Biomarker Activity (AID 2283030). Conditions: primary human endothelial cells (HUVEC); actives raise or lower the signal. In a few lines:
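HUVEC, 24 h post-dose; uPAR by ELISA; bidirectional fit vs DMSO baseline.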

For test [19], the target named is human Vitamin D Receptor (VDR), VDR (gene 7421) (UniProt P11473). The test can be described thus: ATG_VDR_TRANS: Attagene TRANS-FACTORIAL HepG2 Assay for human Vitamin D Receptor (VDR) (AID 2283022; active = hit-call score of the fitted dose curve at least 0.9, where 1 is the maximum). The method, boiled down:
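RT-PCR/capillary electrophoresis read-out of reporter mRNA induction in transiently transfected HepG2; 24 h dosing; chimeric NR-Gal4 (TRANS format); gain-of-signal fit against DMSO baseline.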

Chain of human Thyroid Receptor alpha (THRa1), THRA (gene 7067) (P10827 whole entry, looked up, the tested form may be a part): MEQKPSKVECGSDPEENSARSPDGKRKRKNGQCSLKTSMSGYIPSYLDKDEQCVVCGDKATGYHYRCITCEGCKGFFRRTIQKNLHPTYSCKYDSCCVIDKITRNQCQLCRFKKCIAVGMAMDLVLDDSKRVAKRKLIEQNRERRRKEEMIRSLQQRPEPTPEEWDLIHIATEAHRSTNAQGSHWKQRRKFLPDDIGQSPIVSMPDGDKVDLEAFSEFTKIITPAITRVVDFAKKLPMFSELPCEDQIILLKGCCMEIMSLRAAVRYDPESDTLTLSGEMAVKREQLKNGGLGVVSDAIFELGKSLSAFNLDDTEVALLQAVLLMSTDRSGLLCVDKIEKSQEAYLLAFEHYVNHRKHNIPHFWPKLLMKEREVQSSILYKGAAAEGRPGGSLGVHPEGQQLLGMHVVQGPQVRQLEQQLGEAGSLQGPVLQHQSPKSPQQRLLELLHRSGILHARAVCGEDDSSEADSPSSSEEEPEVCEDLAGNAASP
Chain of human Vitamin D Receptor (VDR), VDR (gene 7421) (P11473 whole entry, looked up, the tested form may be a part): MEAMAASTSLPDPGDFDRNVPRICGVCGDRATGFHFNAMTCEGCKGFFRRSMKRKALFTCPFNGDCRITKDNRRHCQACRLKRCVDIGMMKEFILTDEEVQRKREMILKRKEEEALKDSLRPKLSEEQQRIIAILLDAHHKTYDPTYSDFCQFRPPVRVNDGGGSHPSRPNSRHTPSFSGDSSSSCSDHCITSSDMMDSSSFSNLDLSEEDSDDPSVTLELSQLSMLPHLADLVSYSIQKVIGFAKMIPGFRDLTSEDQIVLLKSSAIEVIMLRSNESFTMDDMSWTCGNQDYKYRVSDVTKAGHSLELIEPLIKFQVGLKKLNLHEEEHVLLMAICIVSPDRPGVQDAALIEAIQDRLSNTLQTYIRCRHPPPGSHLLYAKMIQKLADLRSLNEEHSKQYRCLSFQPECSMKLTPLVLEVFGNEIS
Chain of Retinoic acid receptor RXR-alpha (Homo sapiens) (P19793 whole entry, looked up, the tested form may be a part): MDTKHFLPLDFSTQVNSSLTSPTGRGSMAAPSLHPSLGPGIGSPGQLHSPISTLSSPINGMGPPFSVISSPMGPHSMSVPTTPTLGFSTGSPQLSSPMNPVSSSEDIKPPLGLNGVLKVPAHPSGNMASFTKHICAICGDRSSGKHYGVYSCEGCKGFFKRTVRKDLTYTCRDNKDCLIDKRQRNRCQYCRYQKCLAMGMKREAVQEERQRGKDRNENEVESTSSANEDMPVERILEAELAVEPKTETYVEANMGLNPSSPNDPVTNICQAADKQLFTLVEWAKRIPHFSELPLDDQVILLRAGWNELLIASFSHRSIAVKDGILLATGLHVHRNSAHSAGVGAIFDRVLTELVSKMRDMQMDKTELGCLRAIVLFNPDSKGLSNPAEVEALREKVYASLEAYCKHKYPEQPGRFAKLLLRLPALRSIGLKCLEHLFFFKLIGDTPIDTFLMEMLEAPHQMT
Chain of human Retinoid X Receptor beta (RXRb), RXRB (gene 6257) (P28702 whole entry, looked up, the tested form may be a part): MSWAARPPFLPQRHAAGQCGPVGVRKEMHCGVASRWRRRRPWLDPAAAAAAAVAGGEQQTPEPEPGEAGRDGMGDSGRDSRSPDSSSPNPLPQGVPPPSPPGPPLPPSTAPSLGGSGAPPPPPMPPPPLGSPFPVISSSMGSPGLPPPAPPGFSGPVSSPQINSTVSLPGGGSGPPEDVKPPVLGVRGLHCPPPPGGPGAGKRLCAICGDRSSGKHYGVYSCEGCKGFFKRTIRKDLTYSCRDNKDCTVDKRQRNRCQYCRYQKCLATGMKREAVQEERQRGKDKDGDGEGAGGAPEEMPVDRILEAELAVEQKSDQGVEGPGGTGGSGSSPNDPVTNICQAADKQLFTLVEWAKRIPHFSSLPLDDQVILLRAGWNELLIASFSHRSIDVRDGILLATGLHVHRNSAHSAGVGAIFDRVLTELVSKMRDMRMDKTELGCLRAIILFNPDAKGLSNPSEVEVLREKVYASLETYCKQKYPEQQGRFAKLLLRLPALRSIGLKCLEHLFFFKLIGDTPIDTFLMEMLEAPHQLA
Chain of E-selectin (Homo sapiens) (P16581 whole entry, looked up): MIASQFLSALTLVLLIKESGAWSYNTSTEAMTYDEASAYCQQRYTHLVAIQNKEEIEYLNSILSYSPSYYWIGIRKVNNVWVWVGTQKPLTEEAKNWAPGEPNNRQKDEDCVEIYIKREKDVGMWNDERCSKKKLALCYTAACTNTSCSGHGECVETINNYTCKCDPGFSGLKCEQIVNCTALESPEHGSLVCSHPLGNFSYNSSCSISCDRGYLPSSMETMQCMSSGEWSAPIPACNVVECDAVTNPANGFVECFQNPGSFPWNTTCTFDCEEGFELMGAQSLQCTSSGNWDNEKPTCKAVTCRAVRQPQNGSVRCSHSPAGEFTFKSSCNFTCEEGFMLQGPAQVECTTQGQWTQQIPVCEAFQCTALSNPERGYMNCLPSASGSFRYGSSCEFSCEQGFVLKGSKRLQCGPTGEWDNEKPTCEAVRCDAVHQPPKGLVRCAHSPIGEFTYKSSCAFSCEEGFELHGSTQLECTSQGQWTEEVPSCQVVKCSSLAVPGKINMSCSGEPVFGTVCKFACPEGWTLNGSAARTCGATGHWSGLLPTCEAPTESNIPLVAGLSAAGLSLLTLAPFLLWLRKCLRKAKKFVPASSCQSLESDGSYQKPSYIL
Chain of human RAR-related Orphan Receptor gamma (RORg), RORC (gene 6097) (P51449 whole entry, looked up, the tested form may be a part): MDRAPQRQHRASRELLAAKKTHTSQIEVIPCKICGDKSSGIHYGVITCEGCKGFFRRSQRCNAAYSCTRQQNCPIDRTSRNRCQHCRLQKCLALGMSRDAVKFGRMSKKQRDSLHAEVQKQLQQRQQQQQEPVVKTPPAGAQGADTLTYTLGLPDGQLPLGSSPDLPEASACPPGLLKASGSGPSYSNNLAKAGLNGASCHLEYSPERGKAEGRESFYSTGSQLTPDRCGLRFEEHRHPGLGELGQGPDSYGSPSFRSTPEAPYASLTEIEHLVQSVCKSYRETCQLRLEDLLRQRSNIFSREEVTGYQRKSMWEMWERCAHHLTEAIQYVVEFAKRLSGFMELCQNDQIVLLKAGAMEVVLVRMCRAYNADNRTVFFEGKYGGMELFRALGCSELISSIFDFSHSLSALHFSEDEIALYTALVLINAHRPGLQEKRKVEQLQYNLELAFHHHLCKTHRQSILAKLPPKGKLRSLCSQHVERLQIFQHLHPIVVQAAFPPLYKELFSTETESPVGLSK

Take `CC(=O)CCC=C(C)CCC=C(C)C`: the call in test [1], in test [2], in [3], in test [4], in [5] and in [6] was inactive. Also, the result in test [7], in [8], in [9], in [10], in test [11] and in test [12] was inactive. The result in [13], in test [14], in test [15], in test [16], in test [17] and in test [18] was inactive.

As to `CC(=O)C1C(=O)C=C(C)OC1=O` (centres undefined), the outcome in test [1], in test [2] and in [4] was inactive.

With `O=Cc1ccccc1O`, the call in test [1], in test [2], in [3], in test [4] and in [19] was inactive.

Turning to `CC(=O)c1ccc(O)cc1`, the outcome in test [1], in test [2], in [3] and in [19] was inactive.

With `Nc1ccc(N)c([N+](=O)[O-])c1`, the call in [1], in test [2], in test [3], in [4], in [6] and in test [7] was inactive. Also, the outcome in test [8], in test [9], in [10], in test [11], in test [12] and in test [13] was inactive. Further, the outcome in [14], in test [15], in test [16], in test [17] and in test [18] was inactive. In addition, the AC50 in test [5] is 13.6 µM (active).

Turning to `CCCCCCCCCCCCS`, the call in [1], in [2], in test [3], in [6], in [11] and in [19] was inactive. The outcome in [16], in [17] and in test [18] was inactive. The AC50 is 20 µM (active) in test [5]; 29.5 µM (active) in test [7]; 23.8 µM (active) in test [8]; 20 µM (active) in test [9]; 20 µM (active) in test [10]; 26.5 µM (active) in [12]. Also, the AC50 in test [13], in test [14] and in [15] was 20 µM (active) each time.

As to `S=c1[nH][nH]c(=S)s1`, the compound was called inactive in test [1], in test [2], in test [3], in test [4] and in [19].

As to `O=C1CCC(=O)N1`, the outcome in test [1], in test [2] and in test [4] was inactive.

With `CC(C)(C)c1cc(CCC(=O)OCCSCCOC(=O)CCc2cc(C(C)(C)C)c(O)c(C(C)(C)C)c2)cc(C(C)(C)C)c1O`, the compound was called inactive in test [1], in [2] and in [4]. Also, in test [3], the AC50 was 33.9 µM (active).

For `NNC(=O)OCc1ccccc1`, the compound was classed as inactive in test [1], in test [2], in test [3], in test [4] and in [19].

`CC(C)CCCC(C)(C)O`: the compound was classed as inactive in test [1], in test [2], in [3], in [5], in test [6] and in test [7]. The result in test [8], in test [9], in test [10], in test [11], in [12] and in test [13] was inactive. Also, the outcome in [15], in test [16], in test [17] and in test [18] was inactive.

What is called AC50 is the concentration giving half of the maximal activity seen.
